The entries come from a sample that favours hits as a whole.
Pf Dd2 growth: Plasmodium falciparum Dd2 growth inhibition; P. falciparum Dd2 growth, SYBR Green, 72 h; Potency, µM (titrated, usually from 28.9 µM), without a hit: at the highest dose activity, negative = inhibition, actives largely listed as inhibitors; 120,000 compounds, 4.3% hits; active = well fitted inhibition curve with a large enough effect;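 also: plate controls were DMSO vehicle for no effect and reference drug for full effect; nearly all actives have a fitted effect of over 65% in size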
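Readout: SYBR Green fluorescence, 485 nm excitation, 535 nm emission, after ~16 h lysis at 37C. Before that, Dd2-infected red cells (2.5% hematocrit) grew 72 h with compound, 29 uM top final concentration.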
The depositor's hits bear a star; i = inactive; [ ] = dose if it differs, or a comment. Potency is read from the fitted curve at half-maximal effect.

SMILES | Pf Dd2 growth
Cc1cccc(-c2[nH]ncc2CNC(=O)c2cccc(N(C)C)c2)c1 | -28.3%
Cc1ccn(CC(=O)NCCn2c(C)cnc2C2CC2)n1 | i
Cc1nc(-c2ccco2)cc([C@H]2CN3CC[C@H]2C[C@@H]3CNC2CCOCC2)n1 | 11.2µM*
CCN(CC)C(=O)C1CCN(c2nnc(C)c3c(C)n(-c4ccc(Cl)cc4)nc23)CC1 | 82.0%[5.79 µM]
O=C(Nc1c(C(=O)N2CCN(c3ccccc3)CC2)oc2ccccc12)c1ccc(Br)o1 | 10µM*
Cc1nc(N2CCN(C(=O)Cc3ccccc3Cl)CC2)cc(C(F)(F)F)n1 | -17.9%
Cc1cc(C)c(Cn2c3ccccc3c3cnn(CC(=O)NCc4ccccn4)c(=O)c32)c(C)c1 | 10µM*
CC1(C(=O)Nc2ccc(F)cc2)CN(Cc2ccccc2)Cc2ccc(N3CCOCC3)nc21 (stereo unspecified) | 6.31µM*
COc1ccc(-c2cc(N3CCN(C(=O)c4ccccc4F)CC3)n[nH]2)cc1 | i
COc1ccc(OC)c([C@@H]2Nc3ccc(C(=O)O)cc3[C@@H]3C=CC[C@@H]32)c1 | 12.1%
CCOc1ccc(CC(=O)N2CCC(n3cc(-c4nc(-c5ccccc5)no4)nn3)C2)cc1 (stereo unspecified) | -14.9%
CCN1C(=O)c2ccccc2S(=O)c2ccc(C(=O)N3CCN(c4cc(Cl)ccc4C)CC3)cc21 (stereo unspecified) | 8.91µM*
CC(C)C[C@@H]1N[C@H](C(=O)O)Cc2cn(Cc3ccncc3)c3cccc1c23 | -4.8%
O=C1NCCCCCCN(C(=O)c2cccnc2)[C@H]2CCC[C@@H]12 | 2.4%
Cc1cccc(-c2nocc2CCC(=O)NCc2ccccc2F)c1 | -20.3%
CS(=O)(=O)N1CCCC1C(=O)Nc1ccc(-c2cccc(F)c2)cc1 (stereo unspecified) | -1.0%
COc1cccc(C2C(C(=O)Nc3ccc(Cl)cc3)=C(C)Nc3c(C(=O)Nc4ccccc4)cnn32)c1OC (stereo unspecified) | 12.6µM*
COc1ccc(C(=O)N2CCC3(CC2)NC(=O)N(Cc2ccccc2)C3=O)cc1OC | i
CN(C)C(=O)c1cc(-c2cnccc2Cl)c2cccn2n1 | 11.3%
COc1ccc(N2CCN(C(=O)c3oc4ccccc4c3NC(=O)c3ccccc3OC)CC2)cc1 | -11.1%
Cc1ccccc1OCc1nc(C2CN(C(=O)Cc3ccsc3)C2)no1 | i
Cc1cc(C)c(Cn2c3ccccc3c3cnn(CC(=O)N4CCCCCC4)c(=O)c32)c(C)c1 | 7.08µM*
Cn1cccc1-c1cc(C(=O)N2CCOCC2CC(=O)Nc2ccccc2)[nH]n1 (stereo unspecified) | -23.9%
CC(=O)c1ccc(C(=O)N(Cc2cccnc2)c2nc3c(Cl)cccc3s2)cc1 | -21.6%
Cn1ncc2c(-c3ccc([S+](C)(=O)[O-])cc3)cc(C(=O)N3CCCC3)nc21 | -24.3%
SMILES | Pf Dd2 growth
O=C(Cc1ccsc1)NC1CCCN(c2cc(-c3ccccc3)[nH]n2)C1 (stereo unspecified) | -4.6%
O=C(c1nc2ccccc2[nH]1)N1CCc2c(n(Cc3cccnc3)n(-c3ccccc3)c2=O)C1 | i
C#C[C@H]1CN2CC[C@H]1C[C@@H]2COC(=O)Nc1ccc(OC(F)(F)F)cc1 | 11.2µM*
CCN(CCOC)Cc1cn(C)nc1-c1ccc(C2CCCCC2)cc1 | 10µM*
COc1ccc(CN2CC[C@H](c3nc4ccc(C)cc4[nH]3)C2)cc1 | i
CC(C)(C)c1cnc([C@@H]2COCCN2Cc2ccc(Cl)cc2)[nH]1 | 3.98µM*
COC1CCOC2(CCN(C(=O)CCCc3ccccc3)CC2)C1 (stereo unspecified) | 6.7%
CCCNC(=O)CN1C(=O)COc2ccc(S(=O)(=O)N3CCC(C)CC3)cc21 | -20.8%
CC1(C(=O)NC2CCOCC2)CN(Cc2ccccc2)Cc2ccc(Nc3ccccc3)nc21 (stereo unspecified) | -23.2%
COc1cc2c(cc1OCCN(C)C)NC(=O)C21CCN(Cc2ccccc2)CC1 | -7.9%[44.1 µM]
Cc1ccc(C(C)(C)C)c(OCC(=O)NCCc2nc3ccccc3[nH]2)c1 | 4.3%
Cc1ccc(NC(=O)N2CCC(CCN)CC2)cc1F | -7.7%
CCNC(=O)C1CCN(C(=O)N2CC3CC(C2)[C@H]2CCCC(=O)N2C3)CC1 (stereo partly specified) | 2.5%
Cc1ccc(CN(C)Cc2ccc(F)cc2)cc1 | 9.7%[44.1 µM]
O=C1NC(=NC2CCCC2)C2(CCCN(CC3CC3)C2)N1c1cccnc1 (stereo unspecified) | 25.7%
COCCN1C(=O)CO[C@H]2CN(c3nccc(OC)n3)C[C@H]21 | -1.5%[44.1 µM]
Cc1cccc(C(=O)N2CCOC(CCCc3ccccc3)C2)n1 (stereo unspecified) | 7.0%
O=C(NCCc1ccccc1)c1ccc(CSc2nc3ccncc3n2Cc2ccc(F)cc2)cc1 | 7.08µM*
C=CCCC(CN1CCOCC1)Oc1ccc(-c2ccccc2)nn1 (stereo unspecified) | -12.1%
O=C(CC1CCOC2(CCN(S(=O)(=O)Cc3ccccc3)CC2)C1)N1CCCC1 (stereo unspecified) | i
CCNC(=O)N(C1CC1)C1CCOC2(CCN(C(=O)Cc3ccccc3)CC2)C1 (stereo unspecified) | 1.9%
N[C@H]1CN(C(=O)c2ccccc2Oc2ccccc2)C[C@@H]1C1CC1 | 6.31µM*
CCCc1nnsc1C(=O)N[C@@H]1COCC[C@@H]1OCC1CC1 | -23.4%
CCn1c(C2CCCN(Cc3ccccn3)C2)nn(C)c1=O (stereo unspecified) | 4.9%
Cc1ccccc1NC(=O)c1c(NC(=O)c2ccccc2)sc2c1CCC2 | 3.6%
SMILES | Pf Dd2 growth
CCC(CC)c1cc([C@H]2CN3CC[C@H]2C[C@@H]3CNC2CCN(C(C)=O)CC2)nc(-c2ccncc2)n1 | 4.47µM*
COc1ccc(-c2ccc3nc(-c4ccc(Cl)cc4)oc3c2)c(OC)c1OC | -7.9%
CCOc1ccc(C(=O)N2CC(C(=O)NCCc3ccncc3)C3(CCOCC3)C2)cc1 (stereo unspecified) | -2.1%
O=C(Nc1cccc(-c2nnc3n2CCCC3)c1)c1ccccn1 | i
CCCS(=O)(=O)NC[C@H]1C[C@@H]2CCN1C[C@@H]2c1cc(-c2ccccc2Br)nc(C)n1 | i
COC(=O)c1ccc(NC(=O)C(C)Sc2nc(=O)cc(N)n2CCc2ccccc2)cc1 (stereo unspecified) | 11.2µM*
CCC1Oc2ccc(NC(=O)Cc3cccc(OC)c3)cc2CN(Cc2ccc3c(c2)OCO3)C1=O (stereo unspecified) | i
O=C(Nc1sc2c(c1C(=O)Nc1ccc(Cl)cc1)CCCC2)c1cccs1 | 4.6%
CCC1CCCCN1CCCNC(=O)CCc1cc2cc(OC)ccc2[nH]c1=O (stereo unspecified) | -19.5%
Cc1nc(N2CCN(C(=O)Cc3ccc(Cl)cc3)CC2)cc(C(F)(F)F)n1 | 3.98µM*
COc1ccc(Br)cc1[C@@H]1Nc2ccc(C(=O)O)cc2[C@@H]2C=CC[C@@H]21 | 7.9%
Cc1nc2c(c(-c3ccc(O)cc3)n1)CN([S+](=O)([O-])c1c(C)noc1C)CCC2 | i
COc1cccc(NC(=O)NC[C@H]2O[C@H](Cc3cc(-c4ccc(F)cc4)on3)CC[C@@H]2O)c1 | -24.6%
O=C(O)c1ccc2c(c1)N(S(=O)(=O)c1ccccc1F)CC2 | 28.2%
O=C(NC[C@H]1O[C@@H](CO)[C@@H](O)[C@H]1N1CCOCC1)c1cccc(F)c1 | 14.7%[44.1 µM]
O=C(COc1ccc(Cl)cc1)Nc1sc2c(c1C(=O)Nc1cccc(Cl)c1)CCCC2 | 0.8%
Cc1ncsc1CCC(=O)N1C[C@@H](c2ccccc2)[C@@H]2[C@H]1C1CCN2CC1 | 1.6%
NC(=O)[C@@H]1CN(C(=O)c2ccccc2F)C[C@H]1COc1ccccc1 | 9.2%
CC(=O)c1cccc(NC(=O)Cn2ccn3nc(-c4ccc(F)cc4)c(CO)c3c2=O)c1 | -18.0%
Cc1ccc(NC(=O)Cn2c(SCc3cccc(F)c3)nc3ccncc32)c(C)c1 | i
COCC(=O)NC[C@H]1O[C@H](Cc2cc(-c3ccc(OC)cc3)on2)CC[C@@H]1O | i
COc1ccc2c(=O)n(CC(=O)N3CCCOCC3)ccc2c1OC | -17.7%

Source: PubChem (National Center for Advancing Translational Sciences (NCATS))
